Assay outcomes: PubChem BioAssay, National Center for Advancing Translational Sciences (NCATS)
This is one part of a sample in which hits are shown more often than they occur.
Giardia FBPA inh: qHTS Assay for Inhibitors of Fructose-1,6-bisphosphate Aldolase from Giardia Lamblia | A8B2U2 | purified Giardia FBPA | Potency, µM (doses to about 59.6 µM), hits mostly inhibitors | actives 0.71% (n = 290,000) | AID 2451, 2010; also: nearly all actives have a fitted effect of over 55% in size
Target sequence (A8B2U2 whole entry, looked up): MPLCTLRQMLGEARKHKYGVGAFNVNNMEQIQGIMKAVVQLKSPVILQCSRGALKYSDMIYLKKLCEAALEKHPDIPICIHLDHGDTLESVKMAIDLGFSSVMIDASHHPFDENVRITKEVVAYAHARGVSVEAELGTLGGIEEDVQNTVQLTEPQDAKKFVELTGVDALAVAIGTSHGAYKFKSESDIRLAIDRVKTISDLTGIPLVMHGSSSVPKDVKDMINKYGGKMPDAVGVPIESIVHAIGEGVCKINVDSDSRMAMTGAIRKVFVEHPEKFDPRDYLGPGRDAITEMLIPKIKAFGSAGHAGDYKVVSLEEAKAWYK
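Giardia FBPA (40 nM reagent) was preincubated 10 min at RT with compound (up to 57.5 uM final), then substrate plus GAPDH/TPI/NAD/arsenate coupling system with diaphorase/resazurin was added; resorufin fluorescence (525/598 nm) was read after 20 min.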
Cycloheximide cs: Cycloheximide Counterscreen for Small Molecule Inhibitors of Shiga Toxin. max response, %. cell reporter, cycloheximide protein synthesis inhibition counterscreen. actives 12% (n = 300,000). AID 2314, 2010; in the data active = max response mostly above about 13%, no sharp cut-off; inactive = mostly below about 14%; also: read at 38.3 µM for the half of the compounds with a filed dose
RE007 growth inh: qHTS Assay for Inhibitors of the HIV-1 protein Vpr. S. pombe RE007 Vpr strain, BacTiter-Glo ATP luminescence, 24 h. Potency, µM (titrated, usually from 92.2 µM), hits mostly inhibitors. actives 0.21% (n = 360,000). AID 651644, 2012; active = well fitted falling curve with a large enough effect; inconclusive = small, poorly fitted or top-dose-only effect; inactive = no such curve, though single readings can be large or run the other way; also: nearly all actives have a fitted effect of over 50% in size
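Fission yeast strain RE007, carrying one chromosomally integrated HIV-1 vpr copy, was seeded at OD 0.01 in PMG+AL medium with 23 nL pinned compound. After 24 h at 30 °C and 99% humidity, viability was read by BacTiter-Glo luminescence.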
LmPK inhibitor: qHTS Assay for Inhibitors of Leishmania Mexicana Pyruvate Kinase (LmPK) | purified LmPK, Kinase-Glo ATP luminescence, 1 h | Potency, µM (top dose mostly 57.5 µM), usual class: inhibitors | actives 0.37% (n = 290,000)
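Purified LmPK (0.1 nM) with 0.5 mM PEP and 0.1 mM ADP in imidazole buffer pH 7.2 with MgCl2/KCl, 1 h at room temperature. ATP formed was read by luciferase luminescence and normalized to no-enzyme and uninhibited controls.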
Tb PYK inh: qHTS of Trypanosoma Brucei Inhibitors; TbPYK enzyme, Kinase-Glo Plus ATP luminescence, 45 min; Potency, µM (series often up to 76.8 µM), actives largely listed as inhibitors; actives 0.12% (n = 410,000); also: nearly all actives have a fitted effect of over 50% in size
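T. brucei PYK with substrate was exposed to pin-transferred compounds across a concentration series, then started with 130 uM ADP (final). After 45 min at room temperature, Kinase-Glo Plus luminescence was read, normalized and curve-fitted.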
Shiga inhibitor: A qHTS for Small Molecule Inhibitors of Shiga Toxin. Vero cells, Shiga toxin protein synthesis inhibition reporter. inhibition, % at 38.7 µM. actives 9.2% (n = 290,000); in the data active = inhibition mostly above about 28%, no sharp cut-off; inactive = mostly below about 43%
Numbers stand for hits; ! = not active in a repeat; [ ] = dose if it differs, or a comment. Unless noted, calls follow the shape of the dose curve; as a rule, active = well fitted curve in the direction sought with a large enough effect; inconclusive = small, poorly fitted or top-dose-only effect, or another doubt; inactive = no such curve, though single readings can be large; an effect the other way counts as inactive or inconclusive.

`CCn1c(SCc2nc3ccccc3[nH]2)nnc1-c1cnccn1` gave Giardia FBPA inh inconclusive, Cycloheximide cs 23, RE007 growth inh inactive, LmPK inhibitor inactive, Tb PYK inh inactive and Shiga inhibitor 55.
Cc1ccc(NC(=O)c2cn(-c3cccc(C)n3)cn2)cc1 was read as Giardia FBPA inh inactive, Cycloheximide cs 39, RE007 growth inh inactive, LmPK inhibitor inactive, Tb PYK inh inactive and Shiga inhibitor 90.
CCOc1cc(N2CCOCC2)c(OCC)cc1NC(=O)CN1CCC(Cc2ccccc2)CC1 was read as Giardia FBPA inh inactive, Cycloheximide cs inactive, RE007 growth inh inactive, LmPK inhibitor inactive, Tb PYK inh inactive and Shiga inhibitor inactive.
Cc1ccc(-c2cc(C(=O)N(Cc3ccc(C(C)(C)C)cc3)Cc3ccco3)no2)cc1 was read as Tb PYK inh inactive.
Screening S=C(Nc1ccc(Cl)cc1)NC1CCCCC1 returned Giardia FBPA inh inactive, Cycloheximide cs 41, RE007 growth inh inactive, LmPK inhibitor inactive, Tb PYK inh inactive and Shiga inhibitor 68.
O=C(Nc1ccc(Cl)cc1)c1ccc(OC2CSC2)cc1 was read as Giardia FBPA inh inactive, Cycloheximide cs 18, RE007 growth inh inactive, LmPK inhibitor inactive, Tb PYK inh inactive and Shiga inhibitor inactive.
`COc1ccc(-c2cc(-c3ccccc3)c(C#N)c(S(C)=O)n2)cc1` (configuration not stated) gave Giardia FBPA inh inactive, Cycloheximide cs inactive, RE007 growth inh inactive, LmPK inhibitor inactive, Tb PYK inh inactive and Shiga inhibitor inactive.
`CCOC(=O)Cn1cncc1-c1ccc([N+](=O)[O-])cc1` gave Giardia FBPA inh inactive, Cycloheximide cs 72, LmPK inhibitor inactive, Tb PYK inh inactive and Shiga inhibitor 84.
Screening CCc1cc(C(=O)COc2ccccc2F)c(O)cc1O returned Giardia FBPA inh inactive, Cycloheximide cs 28, RE007 growth inh inactive, LmPK inhibitor inactive, Tb PYK inh inactive and Shiga inhibitor inactive.
For COc1ccc(C2CC(O)(c3ccccc3)Oc3cc(OC)cc(OC)c32)cc1 (configuration not stated) the results were Giardia FBPA inh inconclusive, Cycloheximide cs 22!, RE007 growth inh inactive, LmPK inhibitor inactive, Tb PYK inh inactive and Shiga inhibitor inactive.
Screening C/C(=N\N1CCN(Cc2ccccc2)CC1)c1ccco1 returned Giardia FBPA inh inactive, Cycloheximide cs inactive, RE007 growth inh inactive, LmPK inhibitor inactive, Tb PYK inh inactive and Shiga inhibitor 53.
COC(=O)CN1C(=O)[C@@H]2[C@H](C1=O)[C@@H]1CC(C(=O)OC)=C[C@@H](C(=O)OC)C3C1=C(C(=O)[C@@]3(C)NC(=O)c1ccccc1)[C@@H]2C (some centres not stated) was read as Giardia FBPA inh inactive, Cycloheximide cs inactive and Shiga inhibitor inactive.
For O=C(Cc1ccc(-c2ccccc2)cc1)NCCS(=O)(=O)N1CCN(c2cccc(Cl)c2)CC1 the results were Tb PYK inh inactive.
Screening O=C(Nc1ccc(NC(=S)NC(=O)c2ccccc2F)cc1)c1cccs1 returned Giardia FBPA inh inactive, Cycloheximide cs inactive, RE007 growth inh inactive, LmPK inhibitor inactive, Tb PYK inh inactive and Shiga inhibitor inactive.
`COc1cc(NC(=O)C2=C(N3CCOCC3)/C(=C\c3ccc(N(C)C)cc3)CCC2)cc(OC)c1OC` gave Giardia FBPA inh inactive, Cycloheximide cs 45.6, RE007 growth inh inactive, LmPK inhibitor inactive, Tb PYK inh inactive and Shiga inhibitor 77.5.
For O=C1C(=O)c2ccccc2C(O)=C1CCCCl the results were Giardia FBPA inh 3.54µM, Cycloheximide cs inactive, RE007 growth inh inconclusive, LmPK inhibitor inactive, Tb PYK inh inactive and Shiga inhibitor inactive.
CN1CCSc2ccc(C(=O)Nc3cccc(F)c3)cc21 was read as Giardia FBPA inh inactive, Cycloheximide cs 55.2, RE007 growth inh inconclusive, LmPK inhibitor inconclusive, Tb PYK inh inactive and Shiga inhibitor 52.7.
For COc1cccc(/C=C2\SC(=S)N(CCCC(=O)N3CCCC3)C2=O)c1 the results were Giardia FBPA inh inactive, Cycloheximide cs inactive, RE007 growth inh inactive, LmPK inhibitor inactive, Tb PYK inh inactive and Shiga inhibitor inactive.
C/C(CC(=O)Nc1ccc(Cl)c(C(F)(F)F)c1)=N\NC(=O)c1ccccc1O was read as Giardia FBPA inh inactive, Cycloheximide cs 22, RE007 growth inh inactive, LmPK inhibitor inactive, Tb PYK inh inactive and Shiga inhibitor inactive.
`O=C(COc1ccc(Br)cc1)NCc1ccccn1` gave Giardia FBPA inh inactive, Cycloheximide cs inactive, RE007 growth inh inactive, LmPK inhibitor inactive, Tb PYK inh inactive and Shiga inhibitor inactive.
`CNC(=O)c1cc2c(s1)CCCCCC2` gave Giardia FBPA inh inactive, Cycloheximide cs inactive, RE007 growth inh inactive, LmPK inhibitor inactive, Tb PYK inh inactive and Shiga inhibitor inactive.
For Cc1cc(OCc2cccc(Cl)c2)c(C)cc1CN1CCOCC1 the results were Giardia FBPA inh inactive, Cycloheximide cs 24, RE007 growth inh inactive, LmPK inhibitor inactive, Tb PYK inh inactive and Shiga inhibitor inactive.
Screening Clc1c(CSc2nc3ccccc3o2)nc2sccn12 returned Giardia FBPA inh inactive, Cycloheximide cs 30, RE007 growth inh inactive, LmPK inhibitor inactive, Tb PYK inh inactive and Shiga inhibitor 152.
For Cc1c(C(=O)NCCC2=CCCCC2)cccc1[N+](=O)[O-] the results were Cycloheximide cs 35, RE007 growth inh inactive, LmPK inhibitor inactive, Tb PYK inh inactive and Shiga inhibitor 94.
Screening COC(=O)c1ccc(COc2ccc(CNCc3ccc(Cl)cc3)cc2)cc1 returned Giardia FBPA inh inactive, Cycloheximide cs 34, RE007 growth inh inactive, LmPK inhibitor inactive, Tb PYK inh inactive and Shiga inhibitor 43.
`COc1cc(C(=O)OC(COCCC(C)C)CN2CCOCC2)cc(OC)c1OC` (configuration not stated) gave Tb PYK inh inactive.
`C[C@H]1Cc2c(-c3ccccc3)nc3c(c2CO1)CN(C(=O)Nc1cccc(C#N)c1)CC3` gave Giardia FBPA inh inactive[12.9 µM] and LmPK inhibitor inactive[11.5 µM].
Screening COc1ccc2nc(NCCO)[nH]c2c1 returned Giardia FBPA inh inactive, Cycloheximide cs inactive, RE007 growth inh inactive, LmPK inhibitor inactive, Tb PYK inh inactive and Shiga inhibitor inactive.
`Cc1cccc(/C=N\Nc2nnc(-c3ccccc3)c(=O)[nH]2)c1` gave Giardia FBPA inh inactive, Cycloheximide cs inactive, RE007 growth inh inactive, LmPK inhibitor inactive, Tb PYK inh inactive and Shiga inhibitor inactive.
COc1ccc(C(=O)NCc2nc3ccccc3[nH]2)cc1OC was read as Giardia FBPA inh inactive, Cycloheximide cs inactive, RE007 growth inh inactive, LmPK inhibitor inactive, Tb PYK inh inactive and Shiga inhibitor inactive.
Screening CC(C)(C)c1ccc(N2C(=O)Cc3c2nc(N)c(C#N)c3N)cc1 returned Giardia FBPA inh inactive, Cycloheximide cs 35.0, RE007 growth inh inactive[3.69 µM], LmPK inhibitor inactive and Shiga inhibitor inactive.
For COc1ccc(CNC(=O)CN2C(=O)c3cccnc3Oc3ccc(C)cc32)cc1 the results were Tb PYK inh inactive[15.4 µM].
